Source: PubChem BioAssay AID602314 (ICCB-Longwood Screening Facility, Harvard Medical School, 2012)
Among all 84,000 compounds or so, about 110 (0.13%) were called active. Rule as the data show it: active = inhibition above about 30% (passing the limit was not always enough); inactive = the rest. This excerpt belongs to a sample that is enriched for actives.

test system: MgrA (MarR family transcriptional regulator), Staphylococcus aureus Newman; assay: modulators of MgrA DNA binding – biochemical, S. aureus Newman, fluorescence polarization, primary screen (AID 602314); conditions: stronger effect = higher value, concentration not given here;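 also: 0% = protein plus DNA without compound and 100% = DNA alone without protein; higher means less MgrA bound to DNA so lower polarization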

SMILES | inhibition
Cn1cnnc1SCc1ccc(Cl)cc1 | -1.45% (inactive)
Cc1ccccc1Cn1nnc(-c2ccncc2)n1 | -3.5% (inactive)
Cn1nnc(NC(=O)COc2ccccc2)n1 | -1.4% (inactive)
CC(=O)Oc1ccc(C2NC(C(=O)O)CS2)cc1 (stereo unspecified) | -3.3% (inactive)
Nc1cc(C(=O)OCC(=O)NC2CCCCCC2)ccc1Cl | -0.65% (inactive)
COc1cc(C=Nc2ccc3[nH]c(=O)[nH]c3c2)ccc1OC(C)=O | 0.05% (inactive)
N#C/C(=C\C=C\c1ccccc1)c1nc2ccccc2[nH]1 | 9.2% (inactive)
Cc1ccc2sc(-c3ccc(NC(=O)C(C)C)cc3)nc2c1 | -2.5% (inactive)
O=C(c1ccc(F)cc1)c1c[nH]c(C(=O)NCc2ccc(F)cc2)c1 | -2.05% (inactive)
NCC1(N2CCCCC2)CCCCC1 | -1.35% (inactive)
CCNc1sc(C(=O)OC)c(N)c1C#N | 0.25% (inactive)
CCN(CC)CCCN1C(=O)C2C3C=CC(C2C1=O)C1C2C(=O)N(CCCN(CC)CC)C(=O)C2C31 (stereo unspecified) | 0.8% (inactive)
CCOc1cc2c(cc1/C=C(\C#N)c1ccc(C(F)(F)F)cc1)OCO2 | 1.15% (inactive)
O=C(O)C1=Cc2sc3c(c2CS1)CCCC3 | 72.7% (active)
CCC(NC(=O)Nc1cc(C)cc(C)c1)c1c(-n2cccc2)sc2c1CCN(CC)C2 (stereo unspecified) | 1% (inactive)
NC(=S)C1(c2ccc(Cl)cc2Cl)CC1 | -0.5% (inactive)
CCN(CC)C(=O)CSc1nc2ccccc2cc1C | 0.6% (inactive)
CC1=C(C(=O)OCC2CCCCC2)C(c2ccccc2OCc2ccccc2)NC(=O)N1 (stereo unspecified) | -1.8% (inactive)
N#CCCN(C1CCCCC1)S(=O)(=O)c1ccc(Br)cc1 | -0.95% (inactive)
CC(=O)Nc1ccc(-c2nc(-c3ccccc3)c3cc(C)ccc3n2)cc1 | 0.5% (inactive)
CCc1cccc(CC)c1N1C(=O)C(C)=C(C)C1=O | -0.9% (inactive)

SMILES | inhibition
COc1ccc(Nc2nc(Cl)nc(NCCN3CCOCC3)n2)c(OC)c1 | 0.3% (inactive)
O=C(CC1CCCCC1)NCc1ccco1 | 1.25% (inactive)
CSc1nsc(SCC(=O)OC2CC(C)CCC2C(C)C)n1 (stereo unspecified) | 0.7% (inactive)
CC1CCCN(c2ncccc2C(=O)NCC2CCCO2)C1 (stereo unspecified) | 1.1% (inactive)
CCCn1nnnc1NC(=S)NC(=O)c1cc2ccccc2o1 | 3.35% (inactive)
O=C(OC(C(=O)c1ccccc1)c1ccccc1)c1cccc(O)c1 (stereo unspecified) | -1% (inactive)
O=c1[nH]nc(-c2ccccc2)[nH]1 | -1.6% (inactive)
CCCCOc1ccc(C2=N/C(=C\c3cc(OC)c(OC)cc3OC)C(=O)O2)cc1 | -1.1% (inactive)
Cc1ccc(C(=O)OCC2OC(C#N)CC2OC(=O)c2ccc(C)cc2)cc1 (stereo unspecified) | -3.65% (inactive)
Cc1nnc(SCc2ccc(C#N)cc2)s1 | 0.7% (inactive)
COc1ccc(CCN(Cc2cc3cc4c(cc3[nH]c2=O)OCO4)C(=O)c2ccncc2)cc1OC | 2.6% (inactive)
COc1cccc(O)c1C(=O)NCC(=O)O | -1.1% (inactive)
CCc1cccc(CC)c1N1C(=O)CC(Sc2ccccc2N)C1=O (stereo unspecified) | 1.1% (inactive)
COC(=O)c1cccnc1NC(=S)NC(C)C | 3.15% (inactive)
Cc1onc(-c2ccccc2)c1C(=O)N=C(N)c1ccc(Cl)cc1 | -1.9% (inactive)
O=S(=O)(c1ccc(Cl)cc1)N1CCCN(Cc2ccc(Cl)cc2Cl)CC1 | 1% (inactive)
NC(=O)c1c(NC(=O)c2ccccc2)sc2c1CCCC2 | 0.05% (inactive)
O=C1CSC(=S)N1c1ccc(Oc2ccc(Cl)cc2)cc1 | -2.4% (inactive)
O=C(Nc1ccccc1)OCC12COC(c3ccccc3)N1C(c1ccccc1)OC2 (stereo unspecified) | -1.5% (inactive)
CCOC(=O)N1CCN(Cc2nc3c(c(=O)n(C)c(=O)n3C)n2CC)CC1 | 6.15% (inactive)
